FBPA coupling cs – qHTS Assay for Inhibitors of Fructose-1,6-bisphosphate Aldolase from Giardia Lamblia: Coupling assay counterscreen; coupling enzyme system counterscreen, AmpLite Red fluorescence; activity change, negative = inhibition, % at 58.2 µM, hits read low; 0.67% of 290,000 active; in the data active = activity change below about -30%
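Activity here indicates interference with the coupling reaction, not aldolase inhibition. Compounds at 57.5 uM final met coupling enzymes for 10 min at RT; substrate and AmpLite Red detection followed, with a 525/598 nm fluorescence read after 20 min.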
B2AR arrestin – qHTS assay of beta-arrestin-biased ligands of beta2-adrenergic receptor; Beta-2 adrenergic receptor (Homo sapiens), P07550; beta-arrestin recruitment to beta2AR, cell-based reporter; Potency, µM (titrated, usually from 46.1 µM), most hits filed as activators; 0.02% of 330,000 active; note: nearly all actives have a fitted effect of over 65% in size
Target sequence (P07550 whole entry, looked up): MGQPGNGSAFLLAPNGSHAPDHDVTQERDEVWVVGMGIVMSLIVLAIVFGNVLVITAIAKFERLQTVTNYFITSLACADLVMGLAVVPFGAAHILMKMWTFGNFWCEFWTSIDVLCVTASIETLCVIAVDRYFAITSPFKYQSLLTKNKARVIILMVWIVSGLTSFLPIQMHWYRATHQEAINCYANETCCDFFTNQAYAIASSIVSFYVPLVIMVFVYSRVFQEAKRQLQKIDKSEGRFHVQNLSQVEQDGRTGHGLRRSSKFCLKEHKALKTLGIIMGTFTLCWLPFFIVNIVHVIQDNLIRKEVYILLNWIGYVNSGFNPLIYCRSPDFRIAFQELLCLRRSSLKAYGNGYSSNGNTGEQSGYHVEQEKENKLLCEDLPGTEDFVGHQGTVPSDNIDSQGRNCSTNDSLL
aGlu spleen mod – qHTS Assay for Inhibitors and Activators of Human alpha-Glucosidase From Spleen Homogenate. Potency, µM (top dose mostly 79.9 µM), actives largely listed as inhibitors. Lysosomal alpha-glucosidase (Homo sapiens), P10253. human spleen homogenate, 4-MU-alpha-glucoside fluorescence. 0.006% of 240,000 active
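Enzyme source: human spleen homogenate, 1 ug/well. Buffer 50 mM citric acid/K phosphate pH 5.0, 0.01% Tween-20. 4-MU-alpha-glucoside 1 mM; 37 C x 40 min; NaOH/glycine stop; fluorescence.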
GAA glycogen – qHTS Assay for Inhibitors and Activators of Human alpha-Glucosidase Cleavage of Glycogen. Lysosomal alpha-glucosidase (Homo sapiens), P10253. recombinant GAA, glycogen substrate, Amplex Red glucose oxidase fluorescence. Potency, µM (series often up to 76.4 µM), hits mostly inhibitors. 0.38% of 300,000 active;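 note: the screen sought inhibitors and activators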
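Natural-substrate format: glycogen cleavage by 4 nM human enzyme, glucose read by Amplex Red coupling (Ex 573, Em 610 nm). Normalized to enzyme and no-enzyme controls.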
GAA inhib – qHTS Assay for Inhibitors of Human alpha-Glucosidase as a Potential Chaperone Treatment of Pompe Disease. Lysosomal alpha-glucosidase (Homo sapiens), P10253. purified human GAA, 4-MU-alpha-glucoside fluorescence. Potency, µM (titrated, usually from 76.9 µM), hits mostly inhibitors. 0.005% of 200,000 active
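Enzyme (4 nM final) mixed with compound (up to 77 uM), then 4-MU-alpha-D-pyranoside (400 uM final) added; 20 min at room temperature, pH 5.0. Reaction stopped at pH 10, fluorescence read, AC50 derived by Hill fit.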
Each line names hits and unclear results; the compound was inactive in the other large screens; ! = not active in a repeat. A selection: hits, their analogues and other compounds. The true share with any hit is near 0.85%. Unless noted, calls come from the whole dose curve; as a rule, active = well fitted curve in the direction sought with a large enough effect; inconclusive = small, poorly fitted or top-dose-only effect, or another doubt; inactive = no such curve, though single readings can be large; an effect the other way counts as inactive or inconclusive.

CC[C@H](C)[C@H](NC(=O)[C@@H](NC(=O)[C@@H](CC(=O)NO)Cc1ccccc1)[C@@H](C)CC)C(=O)O	none (no result: B2AR arrestin, GAA glycogen, GAA inhib)
Cc1ccc(Nc2nc(=O)c3cccnc3s2)cc1	none
Cc1ccn2c(Nc3ccccc3C)c(-c3ccccn3)nc2c1	B2AR arrestin inconclusive, GAA glycogen 4µM
COCCNC(=O)c1c(N)n(-c2cccc(C)c2)c2nc3ccccc3nc12	FBPA coupling cs -38, GAA inhib inconclusive
Cc1ccc(S(=O)(=O)Nc2nc(C)c(C(=O)NN)s2)cc1	GAA glycogen 32µM (no result: GAA inhib)
S=C(Nc1ccc2nccnc2c1)N1CCOCC1	FBPA coupling cs -34, GAA glycogen inconclusive
COc1ccc(OC)c(-c2ccc(C(=O)O)o2)c1	none (no result: B2AR arrestin, GAA glycogen, GAA inhib)
COc1cccc([C@@H]2Oc3ccc(OC)cc3C(=O)[C@H]2OC(=O)NCc2ccco2)c1	none (no result: B2AR arrestin, GAA glycogen, GAA inhib)
CCC/C=C/C(C)O (configuration not stated)	none (no result: B2AR arrestin, GAA glycogen, GAA inhib)
COC(=O)[C@@H]1[C@@H]2C[C@H]3c4[nH]c5ccccc5c4CCN3C[C@@H]2CC[C@@H]1O	FBPA coupling cs -41! (no result: B2AR arrestin, GAA glycogen, GAA inhib)
COc1ccc(NC(=S)NNC(=O)Cn2nc([N+](=O)[O-])cc2C)cc1	GAA glycogen 14µM
C=C1C=CS(=O)(=O)N(C(C)C(=O)OC)C1 (configuration not stated)	none (no result: B2AR arrestin, GAA glycogen, GAA inhib)
Cc1cc(SCC(=O)N/N=C/c2ccc(O)c(O)c2)c(C)cc1Br	GAA glycogen 18µM
c1ccc2c(c1)c1c3n2CCNC3CCC1 (configuration not stated)	FBPA coupling cs -50
COC(=O)C(CCSC)NC(=O)C1CCN(c2ncnc3c2nc2n3CCCCC2)CC1 (configuration not stated)	none (no result: FBPA coupling cs, B2AR arrestin, aGlu spleen mod, GAA inhib)
CC(C)c1cc2c(c(O)c1O)[C@@]13CCCC(C)(C)C1CC2OC3=O (some centres not stated)	FBPA coupling cs -30 (no result: aGlu spleen mod, GAA inhib)
CC(=O)N1CCN(c2ccc(NCc3ccc(C)s3)cc2)CC1	GAA glycogen 15.7µM
COc1cc2nc(-c3ccc(Br)o3)oc(=O)c2cc1OC	FBPA coupling cs -39.8
Brc1cc2[nH]cnc2c2ccccc12	FBPA coupling cs -39
COc1ccc(NC(=O)c2ccco2)cc1NC(=O)c1ccco1	none
Cc1[nH]c2ccccc2c1/C=N/NC(=S)NC(C)C	GAA glycogen 7.9µM
Cc1ccc(S(=O)(=O)N2CCC3(CC2)OCCO3)cc1	none (no result: aGlu spleen mod, GAA glycogen, GAA inhib)
Cc1ccccc1Nc1c(-c2ccccn2)nc2ccccn12	GAA glycogen inconclusive
C[C@@H]1[C@H](C)CC[C@@]2(C(=O)O)CC[C@]3(C)C(=CC[C@H]4[C@@]5(C)CC[C@@H](O)C(C)(C)[C@@H]5CC[C@@]43C)[C@@H]12	none (no result: B2AR arrestin, GAA glycogen, GAA inhib)
COc1cc(/C=N/NC(=O)C2(O)c3ccccc3-c3ccccc32)ccc1O	GAA glycogen inconclusive
CCOc1ccc2c(c1)n([O-])c1c([n+]2=O)CCCC1	FBPA coupling cs -57.6
Oc1ccccc1Nc1nc(NCc2ccco2)c2ccccc2n1	GAA glycogen 11.2µM (no result: GAA inhib)
CCOC(=O)c1ccc(NC(=O)c2nn(C)c3c2COc2ccccc2-3)cc1	none (no result: FBPA coupling cs, B2AR arrestin, aGlu spleen mod, GAA inhib)
Cc1ccc(NC2=C/C(=N/S(=O)(=O)c3cccs3)c3ccccc3C2=O)cc1C	none
COc1ccc(CSc2nc(C)cc(=O)[nH]2)cc1Br	none
Cc1ccc(CNc2ccc(N3CCOCC3)cc2)s1	GAA glycogen 28µM
CCCCC/C=C\C[C@@H]1O[C@H]1C(O)/C=C\C/C=C\CCCC(=O)O (some centres not stated)	none (no result: B2AR arrestin, GAA glycogen, GAA inhib)
COc1cc(Cn2c(-c3ccc(O)c(OC)c3)nc3ccccc32)ccc1O	GAA glycogen 28µM (no result: GAA inhib)

Screening data as filed in PubChem.
